Hit rate of the full screen: of about 190,000 compounds, about 3,500 (1.8%) were called active. The sample holds actives, similar compounds and a random draw of the others, so the mix is not that of the screen. Unmarked numbers belong to inactive results.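 Rule for the calls: active = inhibition above a set limit, 3 SD over mean compound inhibition (cut at about 8.4% in these data); inactive = the rest.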

This assay can be described thus: RAM signaling blockers in budding yeast – dse1pr::URA3 reporter, 5-FOA selection, primary screen (AID 868).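 Note: 0% = DMSO-only wells with no growth and 100% = 10 µM 1-NA-PP1 full growth; inhibition rescues growth on 5-FOA so higher OD means more RAM inhibition.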 Conditions: S. cerevisiae dse1pr::URA3 reporter, 5-FOA growth OD615, 2 d; at 50 µM; active compounds read high; analog-sensitive cbk1-as2 kinase mutant strain.
As usually defined, the inhibition is the relative decrease from the control value, in per cent. Turning to `Cc1cccc(-n2cnc(C(=O)NNC(=S)Nc3ccccc3)c2)n1`, the inhibition is 1.6%.

With `Cc1cc(C)c(C(N)=O)c(Cl)n1`, the inhibition is -0.5%.

On to `O=C(COC(=O)/C=C/c1nc2ccccc2s1)Nc1ccccc1Oc1ccccc1`, for which the inhibition is 14.3% (active).

As to `CC(=O)N(CCCN(C)C)c1nc2ccc(C)cc2s1`, the inhibition was 3.5%.

As for `N#Cc1ccc(-c2ccc(F)cc2)nc1Sc1ccccc1`, the inhibition is 9.92% (active).

On to `C=C(C)C1CC=C(C)/C(=N/NC(=O)CCCNc2cccc(C)c2)C1` (configuration not stated), for which the inhibition was 0.96%.

As to `CNc1[nH]ncc1[N+](=O)[O-]`, the inhibition is 0.14%.

Take `Cc1nccn1CCCNC(=O)CC1C(=O)NCCN1Cc1ccc(Cl)c(F)c1` (configuration not stated): the inhibition was -1.07%.

For the molecule `Cc1cccc(N2C(=O)CC(SC(N)=Nc3ccccc3)C2=O)c1` (configuration not stated), the inhibition is 5.62%.

With `O=[N+]([O-])c1ccc2oc(-c3cccc(O)c3)nc2c1`, the inhibition was 13.2% (active).

For the molecule `CCc1nnc(NC(=O)CCC(=O)NCc2ccccc2OC)s1`, the inhibition was 1.08%.

On to `Fc1cccc2ncnc(OCc3ccccc3)c12`, for which the inhibition was 3.63%.

As for `CCc1ccc(NC(=O)C(C)OC(=O)/C=C/c2cccc([N+](=O)[O-])c2)cc1` (configuration not stated), the inhibition is 2.92%.

In the case of `CC(NC(=O)COC(=O)c1ccc(Cl)cc1O)c1ccc(F)cc1` (configuration not stated), the inhibition was 3.6%.

As to `Cc1cccn2c(CN(C)C3CCCc4ccccc43)c(C(=O)N3CCOCC3)nc12` (configuration not stated), the inhibition is 1.88%.

`CSC1=N/C(=C\c2ccc3c(c2)OCO3)C(=O)S1`: the inhibition is 5.69%.

Turning to `Cc1cccc(C2=N/C(=C/c3cccs3)C(=O)O2)c1`, the inhibition is 4.44%.

As to `O=C(Nc1cc(S(=O)(=O)N2CCOCC2)ccc1Cl)c1cc(=O)c2ccccc2o1`, the inhibition is 1.91%.

`Cc1cc([N+](=O)[O-])ccc1NC(=O)c1ccc(NC(=O)C(C)C)cc1`: the inhibition was 0%.

As to `CN1CCNC(=O)C1CC(=O)N1CC=C(c2ccc(F)cc2)CC1` (configuration not stated), the inhibition was -0.5%.

On to `Cc1ccc(C(C[N+](=O)[O-])c2c(C)cc3ccccn23)cc1` (configuration not stated), for which the inhibition is 5.1%.

`O=C(CN1C(=O)NC2(CCCCCC2)C1=O)NC1CC1`: the inhibition is -0.87%.

As for `O=C(CSc1cccc[n+]1[O-])c1ccc(-c2ccccc2)cc1`, the inhibition is 0.55%.

`CCNC(=S)N1CCC(c2nc3cc(C)c(C)cc3[nH]2)CC1`: the inhibition is -0.13%.

On to `O=C(COC(=O)c1ccc(Cl)nc1)NCc1cccs1`, for which the inhibition was 1%.

Regarding `CCOC(=O)CSC1=C(C#N)C(c2ccco2)C(C(=O)OCc2ccccc2)=C(C)N1` (configuration not stated), the inhibition is 17.6% (active).

Consider `CCC1C(=O)c2ccccc2N(C)C1=O` (configuration not stated), for which the inhibition was 0.28%.

For the molecule `COc1cc(N2CCCC2)c(OC)cc1/C=C(/C#N)c1cccc(Br)c1`, the inhibition was 8.59% (active).

On to `Cc1cc(/C=C2/C(=N)N3C(=NC2=O)SN=C3S(C)(=O)=O)c(C)n1-c1ccccc1`, for which the inhibition is 4.35%.

On to `CCn1c(SCC(=O)Nc2ccc(S(=O)(=O)Nc3onc(C)c3C)cc2)nnc1-c1ccccc1`, for which the inhibition was 4.88%.

Take `O=C(CSc1nc2ccccc2[nH]1)N/N=C/C=C\c1ccccc1[N+](=O)[O-]`: the inhibition is 0.9%.

Regarding `CCCCNC(=O)c1c[nH]c2ccc(S(=O)(=O)Nc3ccc(OCC)cc3)cc2c1=O`, the inhibition is 5.33%.

Take `CCN(CC)S(=O)(=O)c1ccc2[nH]cc(C(=O)NCCc3ccccc3)c(=O)c2c1`: the inhibition was 6.86%.

Take `CCOc1ccc(/C=N/Nc2nncc(-c3ccccc3)n2)cc1OC`: the inhibition was -0.12%.

`CN(C)CCCNC(=S)NCc1ccc(Cl)cc1`: the inhibition was 0.25%.

With `COc1ccc(OCCCn2cccc2/C=C2/C(=N)N3OC(C)=CC3=NC2=O)cc1`, the inhibition was 12.5% (active).

Turning to `CCOC(=O)CSc1nnc(-c2cccc(Br)c2)o1`, the inhibition was -0.68%.

Turning to `Cc1ccc(-c2noc(CC(c3ccccc3)c3ccccc3)n2)cc1`, the inhibition was 9.59% (active).

In the case of `O=C(CNC(=O)c1cc2c(s1)CCC2)Nc1ccccc1Br`, the inhibition was 1.93%.

`COc1cc(/C=C/C(=O)OCC(=O)Nc2cccc(Oc3ccccc3)c2)ccc1O`: the inhibition is 7.29%.

`O=C(COC(=O)CC1CC2CCC1C2)NC(=O)NC1CCCC1` (configuration not stated): the inhibition was 0.76%.

For the molecule `COc1ccc(S(=O)(=O)NCc2ccc(C(=O)N(C)Cc3ccco3)cc2)cc1`, the inhibition is 0.12%.

Regarding `COc1cccc(-c2nc3cc(C)ccc3o2)c1`, the inhibition is 2.42%.

For `COC(=O)CCSc1nccn1Cc1ccccc1`, the inhibition was 3.09%.

In the case of `CCCN(CCC)C(=S)Nc1cc(C(=O)OC)ccc1C(=O)OC`, the inhibition was -0.65%.

Consider `O=C1OC(OC(=O)c2ccccc2Br)C(N2CCOCC2)=C1Cl` (configuration not stated), for which the inhibition was 1.63%.

For `CC1Cc2ccccc2N1S(=O)(=O)c1c(N)n(C)c(=O)n(C)c1=O` (configuration not stated), the inhibition was -1.31%.

For the molecule `O=C(O)/C=C/C(=O)NNc1ccc([N+](=O)[O-])cc1`, the inhibition is 0.13%.

As for `O=C(CSc1nc(-c2ccccc2)cs1)Nc1cccc([N+](=O)[O-])c1`, the inhibition is 11.7% (active).

For `CSc1ccccc1-c1nnc(-c2ccc(Cl)cc2)o1`, the inhibition was 15.5% (active).

For `Cc1ccc(N=Nc2c(C)[nH]n(-c3ccccc3)c2=O)cc1`, the inhibition is 13.2% (active).

Consider `CN1CCC(=NNC(=O)CN(c2cccc(Cl)c2)S(C)(=O)=O)CC1`, for which the inhibition is -0.4%.

In the case of `COc1ccc(/C=C2\SC(=S)N(CC(=O)NNC(=O)c3ccncc3)C2=O)cc1`, the inhibition is 4.19%.

Regarding `C=CCOC(=O)C1=C[C@@H](c2ccccc2)C[C@@H](OCc2ccc(CO)cc2)O1`, the inhibition was 1.5%.

With `Cc1cc(C)n(Cc2cnc(N3CCOCC3)s2)n1`, the inhibition is 0.36%.

Consider `Cc1ccc(S(=O)(=O)Nc2nc(C)cc(-n3nc(C)cc3C)n2)cc1`, for which the inhibition was 2.7%.

`CCOc1ncccc1C(=O)OCC(=O)NC1CC1`: the inhibition was -0.99%.

`C=CCn1cc(-c2cccc(C(F)(F)F)c2)cc(C#N)c1=O`: the inhibition is 1.24%.

With `Cc1ccc(Cl)cc1NC(=O)COC(=O)CC(C)(C)C`, the inhibition was -1.53%.

For `COc1ccc(NS(=O)(=O)c2ccc(NC(=S)NC(=O)CC(C)C)cc2)cc1`, the inhibition is 9.99% (active).

Turning to `COc1ccc(CCN(C)CCN2C(=O)c3ccccc3C2=O)cc1OC`, the inhibition is -0.11%.

Take `CCOC(=O)C1=C(C)N=c2s/c(=C\C(=O)OC)c(=O)n2C1c1ccc(OC)cc1` (configuration not stated): the inhibition was 2.7%.

For `CCC(C)(C)NC(=O)/C=C/c1cc(OC)c(OC)c(S(=O)(=O)N2CCc3ccccc32)c1`, the inhibition was 9.06% (active).

Take `CSc1ncccc1C(=O)Nc1nc2ccc(F)cc2s1`: the inhibition was 2.36%.

With `CCOC(=O)c1cc2sccc2n1Cc1ccc(C#N)cc1`, the inhibition is 8.47% (active).

Regarding `CN1C(=O)/C(=C/C=C2\SCCN2C)OC1=S`, the inhibition is 2.52%.

As to `O=c1cnnc(Nc2ccccc2F)[nH]1`, the inhibition was 0.79%.

With `Cc1ccn(CC(=O)N2N=C(C(F)F)CC2(O)C(F)F)n1` (configuration not stated), the inhibition was 0.78%.

For the molecule `COc1ccc(CC(=O)NC(C)CCc2ccccc2)cc1` (configuration not stated), the inhibition is 0.14%.

On to `COc1cc(OC)cc(-c2nc3nc(C)c(CCC(=O)NCc4ccco4)c(C)n3n2)c1`, for which the inhibition was 5.8%.

`C=CCOC(=O)C1=C(C)NC(SCC(=O)OCC)=C(C#N)C1c1ccc(C)cc1` (configuration not stated): the inhibition was 17.7% (active).

In the case of `CCC(C(=O)OCC(=O)Nc1ccccc1-c1ccccc1)c1ccccc1` (configuration not stated), the inhibition is 6.39%.

Consider `O=S(=O)(Nc1ncccn1)c1ccc(NS(=O)(=O)c2cccc(Cl)c2Cl)cc1`, for which the inhibition is 1.52%.

Take `C/C(N)=C(/C#N)C(=O)COC(=O)c1cc(-c2ccccc2)nc2ccc(Br)cc12`: the inhibition was 3.84%.

As to `CCOc1ccc(C(=O)Nc2cc(OC)ccc2OC)cc1`, the inhibition was 0.11%.

Consider `O=C(COC(=O)Cn1cnc2ccccc2c1=O)NCc1ccccc1Cl`, for which the inhibition was 0%.

For `O=C(O)C1CCCN(S(=O)(=O)c2cccc3cccnc23)C1` (configuration not stated), the inhibition was 2.19%.

`COc1cccc(NC(=S)NCc2ccco2)c1`: the inhibition was -0.52%.

Consider `COc1ccc2c(c1)CCC/C2=N\OC(=O)c1ccccc1F`, for which the inhibition was 0%.

Consider `Cc1ccc(OC(=O)c2ccccc2C(=O)OCC(F)(F)C(F)F)cc1`, for which the inhibition was 8.9% (active).

Take `Cc1ccc(SCC(=O)c2sc(-c3ccccc3)nc2C)cc1`: the inhibition was 2.13%.

On to `CCc1cccc2c(=O)c(C(=O)NCCCOC)c[nH]c12`, for which the inhibition is 3.16%.

With `CC(/C=N/NC(=O)c1cc(-c2ccc3ccccc3c2)n[nH]1)=C\c1ccco1`, the inhibition was 2.36%.

`Cc1cccc(N2C(=O)c3cccnc3C2=O)c1`: the inhibition was 0.23%.

With `COC(=O)Cc1ccc(N(Cc2ccccc2F)S(=O)(=O)c2ccc(Br)cc2)cc1`, the inhibition is 6.05%.

Turning to `C=CCOCCN(C)C1=NS(=O)(=O)c2ccccc21`, the inhibition was 2.38%.

`COc1ccc(/C=C2\CCCC3C2=NN(C(=O)c2scnc2C)C3c2ccc(OC)cc2)cc1` (configuration not stated): the inhibition is 8.89% (active).

Turning to `O=[N+]([O-])c1cccc(Nc2c3ccccc3nc3ccccc23)c1`, the inhibition was 0.27%.

As to `O=C(Nc1nc(-c2cccnc2)cs1)c1ccccc1F`, the inhibition was -0.37%.

Consider `COc1ccc(S(=O)(=O)N(C)CC(=O)Nc2ccc3c(c2)OCCO3)cc1OC`, for which the inhibition was 9.23% (active).

With `COc1cccc(NC(=S)N(CCc2c(C)[nH]c3ccccc23)Cc2ccco2)c1`, the inhibition was 7.14%.

`CN(C)S(=O)(=O)c1ccc(NC(=O)N2CCOCC2)cc1`: the inhibition is 0.13%.

These data come from PubChem BioAssay AID868 (SRMLSC, 2007).
